DT40 TDP1 CPT: qHTS for Inhibitors of human tyrosyl-DNA phosphodiesterase 1 (TDP1): qHTS in cells in presence of CPT. Potency, µM (top dose mostly 46.2 µM), inactives show at the highest dose activity change, negative = growth inhibition, actives largely listed as inhibitors. 420,000 compounds, 12% hits. chicken DT40 Tdp1-/-;hTDP1 cells + 20 nM CPT, ATP luminescence, 48 h; also: % is scaled to controls: 0 for no effect and ±100 for the full control effect; nearly all actives have a fitted effect of over 55% in size
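Chicken DT40 Tdp1-/- cells complemented with human TDP1, 400 cells/well, exposed to compounds plus 20 nM camptothecin for at least 48 h at 37 C; viability read as ATP content by CellTiter-Glo luminescence.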
ATXN viability: Viability Counterscreen for Primary qHTS for Inhibitors of ATXN expression. Potency, µM (doses to about 56.7 µM), actives largely listed as cytotoxic. S2 cells (HEK-293 line with an ATXN2-luciferase reporter) viability, CellTiter-Fluor protease fluorescence, 24 h. 400,000 compounds, 0.49% hits; also: nearly all actives have a fitted effect of over 40% in size
TGFb SMAD3 inh: qHTS for Inhibitors of TGF-b | HepG2 CAGA-GFP TGF-b/SMAD3 reporter, GFP fluorescence, 18 h; TGF-beta stimulated, 500 pg/mL final | Potency, µM (top dose mostly 46.1 µM), for inactives: at the top dose activity, negative = inhibition, most hits filed as inhibitors | 410,000 compounds, 1.2% hits; also: % is scaled to controls: 0 for no effect and ±100 for the full control effect; nearly all actives have a fitted effect of over 65% in size
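HEPG2 CAGA-GFP, 1000 cells/well; 2 h settle, 37 C; cpd via pin tool; TGF-b 500 pg/mL final; 18 h, 37 C; GFP imaging ex488/em500-530; %Activity normalised to -TGF-b and +DMSO controls; CRC fit, curve class.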
HepG2 tox: qHTS for Inhibitors of TGF-b: Cytotox Counterscreen; HepG2 CAGA-GFP viability, ATP luminescence, 18 h; Potency, µM (titrated, usually from 46.1 µM), for the others: at the highest dose activity change, negative = cytotoxicity, actives largely listed as cytotoxic; 410,000 compounds, 0.76% hits; AID 588856, 2011
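CellTiter-Glo luminescence gave cytotoxicity after 18 hours at 37 degrees C. The cells were HepG2 CAGA-GFP in 1% FBS DMEM, stimulated with 500 pg/mL TGF-beta after compound addition. %Activity was normalised to no-cell wells (complete cell-killing) and DMSO (no toxicity), and curves were fitted and classified.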
TDP1 cell noCPT: qHTS for Inhibitors of human tyrosyl-DNA phosphodiesterase 1 (TDP1): qHTS in cells in absence of CPT; DT40 Tdp1-/- hTDP1 cells, no CPT, ATP luminescence, 48 h; Potency, µM (series often up to 46.2 µM), for inactives: at the top dose activity change, negative = growth inhibition, most hits filed as inhibitors; 420,000 compounds, 15% hits; AID 686978, 2013; also: % is scaled to controls: 0 for no effect and ±100 for the full control effect; nearly all actives have a fitted effect of over 55% in size
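Luminescent ATP content (CellTiter-Glo) served as the growth readout. Knockout chicken DT40 cells expressing human TDP1 were exposed to compounds without camptothecin for a minimum 48 hr at 37 °C.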
ATXN2 expr inh: Primary qHTS for Inhibitors of ATXN expression; HEK-293 ATXN2-luciferase reporter, luminescence, 24 h; Potency, µM (series often up to 57 µM), for the others: at the top dose activity change, negative = inhibition, actives largely listed as inhibitors; 360,000 compounds, 0.72% hits; AID 1745845, 2022; also: % is scaled to controls: 0 for no effect and ±100 for the full control effect; nearly all actives have a fitted effect of over 55% in size
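qHTS (up to 57 uM final) was run with 24 h compound exposure of reporter cells at 37 °C. Each well was multiplexed: SteadyGlo luminescence measured ATXN2-luciferase expression after a fluorogenic Gly-Phe-AFC viability readout (25 uM final).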
* hit, by the source's call; i = inactive; ? = inconclusive; . = not tested or not shown; [ ] = remark or other dose. Most compounds without a hit are left out; they make up all but 17% or so of the library. Calls follow the shape of the dose curve; as a rule, active = well fitted curve in the direction sought with a large enough effect; inconclusive = small, poorly fitted or top-dose-only effect, or another doubt; inactive = no such curve, though single readings can be large; an effect the other way counts as inactive or inconclusive. Potency is read from the fitted curve at half-maximal effect.

SMILES | DT40 TDP1 CPT | ATXN viability | TGFb SMAD3 inh | HepG2 tox | TDP1 cell noCPT | ATXN2 expr inh
O=C(c1ccccc1)N1c2nc(-c3ccco3)nn2C2(CCCCC2)[C@@H]2CCCC[C@@H]21 | -4.4% | . | ? | -7.1% | 1.6% | .
CCn1ccc2c(OCC(=O)Nc3ccc(C)c(Cl)c3)cccc2c1=O | 25.9µM* | . | 7.08µM* | -36.6% | 16.4µM* | ?
O=C(c1cc(COc2cccc3cnccc23)on1)N1CCC(c2ccccc2Cl)C1 (stereo unspecified) | 23.1µM* | ? | 20µM* | -34.7% | 18.4µM* | .
COc1ccc(-c2nc(-c3cccnc3)no2)cc1 | ? | i | 8.9% | 12.0% | 15.8µM* | 13.9%
Cc1ccc(OCC(=O)NNC(=O)c2ccccc2OCc2c(C)noc2C)cc1 | 3.3% | i | 11.7% | 8.6% | -19.4% | -4.9%
O=C1OCCN1C(=O)[C@H]1[C@H](c2ccc([N+](=O)[O-])cc2)C(c2ccc(F)cc2)=NN1c1ccccc1 | ? | i | ? | -36.6% | -24.2% | -6.4%
N#CCc1ccc(C(=O)c2ccccc2)s1 | 2.3% | ? | 10.1% | -2.0% | 0.0% | -1.1%
CNC(=O)c1c(NC(=O)c2cccc(C)c2)sc2c1CCC2 | ? | i | -24.3% | 16.9% | ? | 35.9%
O=C(c1cncs1)N(Cc1cc2cc3c(cc2nc1N1CCOCC1)CCC3)CC1CCCO1 (stereo unspecified) | -5.6%[9.04 µM] | i | . | . | -12.1% | .
O=C(N/N=C/c1sc2ccccc2c1O)c1cccc2ccccc12 | 2.59µM* | . | -26.2% | 4.4% | 5.17µM* | ?
COCOCCn1cc(CN2CCS(=O)(=O)N(Cc3ccc(-c4cccc(CO)c4)cc3)C(C)C2=O)nn1 (stereo unspecified) | 0.9% | i | 3.7% | -0.5% | -14.5% | -5.7%
COc1ccc(S(=O)(=O)N(C)C[C@@H]2Oc3cc(C#CC4CCCCC4)ccc3S(=O)(=O)N([C@@H](C)CO)C[C@@H]2C)cc1 | 18.4µM* | ? | ? | -37.1% | 18.4µM* | -30.5%
COCCn1c(N)c(N(Cc2ccccc2)C(=O)c2ccc(-c3ccc(Cl)cc3)o2)c(=O)[nH]c1=O | ? | i | -4.5% | -28.5% | ? | -17.6%
CS(=O)(=O)NCC(c1cccnc1)N1CCN(c2ccccc2F)CC1 (stereo unspecified) | -3.5% | i | -7.1% | -8.1% | -12.9% | .
COc1ccc(C)cc1Nc1n[n+](-c2ccccc2)c(-c2c(Cl)cccc2Cl)s1 | 20.6µM* | 11.2µM* | ? | 12.6µM* | 13µM* | 0.0%
COc1ccc(-n2c(=O)c3c4c(sc3n(CC(=O)Nc3cc(C)[nH]n3)c2=O)CCCC4)c(OC)c1 | 6.5% | ? | -25.4% | -12.8% | -20.9% | -25.8%
CC(C)(C)n1nnnc1C(c1cccc(C#N)c1)N1CCCCCC1 (stereo unspecified) | ? | i | -8.7% | -3.9% | 16.4µM* | -17.3%
N[C@@H](CCS(=O)O)C(=O)O | ? | . | . | . | -9.1% | .
Cc1nnc(-c2cccc(Br)c2)c2cn(-c3ccc(Br)cc3)nc12 | ? | ? | ? | -12.2% | 14.6µM* | -34.7%
COc1ccccc1NC(=O)CCNS(=O)(=O)c1ccc2[nH]c(=O)oc2c1 | 23.1µM* | i | 9.9% | 1.4% | ? | 2.7%
Cn1c2ccccc2c(=O)c2ccc(NCCc3cccs3)cc21 | ? | i | ? | -31.1% | ? | 0.9%
Clc1ccc(-c2nnc(-c3ccc(Br)cc3)c(N3CCSCC3)n2)cc1 | 11.6µM* | i | -0.2% | -2.6% | 11.6µM* | -0.2%
Cc1ccc(-c2cc(C(=O)Nc3sc4c(c3C(=O)NCc3ccco3)CCC4)[nH]n2)c(O)c1 | -12.7% | i | -25.2% | -7.9% | ? | .
COc1ccc(NC(=O)Cn2nc(Cc3cccnc3)c3ccccc3c2=O)c(OC)c1 | -17.0% | i | 5.6% | -18.4% | 10.8% | 2.0%
CCCN(C)C1CN(Cc2cn(Cc3ccccc3)nn2)S(=O)(=O)C1 (stereo unspecified) | -2.4% | i | . | . | -13.0% | 15.5%
SMILES | DT40 TDP1 CPT | ATXN viability | TGFb SMAD3 inh | HepG2 tox | TDP1 cell noCPT | ATXN2 expr inh
CCOC(=O)c1[nH]c2ccc(OC)cc2c1NC(=S)N1CCN(C(=O)OCC)CC1 | 3.1% | i | -7.3% | -7.5% | -4.0% | .
S=C1SCN(Cc2ccccc2)CN1Cc1ccccc1 | 8.41µM* | i | ? | -52.2% | ? | -18.0%
C=CCNc1ncnc2c1ncn2[C@H]1CN(C2CCCC2)C[C@@H](CO)O1 | -1.2% | i | 0.0% | 2.2% | 0.7% | 11.1%
COc1ccc(/C=C/C(=O)Nc2ccc3nc4n(c(=O)c3c2)CCCC4)cc1OC | -8.2% | i | 8.9% | -2.2% | -1.5% | -0.2%
O=C1Nc2ccc(Br)cc2C1=C1CCCCC1 | ? | i | -28.1% | 2.0% | 23.1µM* | -1.6%
CCc1ccc(NC(=O)C(C)OC(=O)c2ccc(N3CCCC3)c([N+](=O)[O-])c2)cc1 (stereo unspecified) | ? | i | 2.2% | -0.3% | ? | .
CC1(C)Cc2c(cnn2-c2ccccc2)C(=O)/C1=N\NC(=O)c1ccccc1N | ? | i | -20.2% | -4.6% | -13.3% | -0.2%
Cc1ccccc1-c1cc2nc(NCc3ccc4occc4c3)n(C)c(=O)c2s1 | 18.4µM* | i | ? | -1.9% | ? | -10.0%
COc1ccc(C)cc1Nc1n[n+](C)c(-c2c3ccccc3cc3ccccc23)s1 | -19.7% | i | 2.4% | -1.5% | -7.3% | -4.5%
Cc1noc(C)c1COc1ccc(C(=O)O)cc1 | -9.7% | i | -3.9% | -12.1% | -11.3% | 6.8%
Cc1c(C(=O)NCc2cccc(F)c2)oc2c1-c1[nH]ncc1CC2 | -18.4% | . | 0.0% | -15.2% | ? | .
Cc1cc(NC(=O)CCCN2C(=O)c3cccnc3C2=O)ccc1Br | 8.3% | i | 0.0% | 6.1% | -4.2% | -1.0%
Cc1ccccc1CSc1ccc(-c2cccs2)nn1 | ? | . | -13.6% | -31.9% | ? | .

Assay outcomes from PubChem BioAssay.
